# Results filed as inconclusive are left out. Some compounds were tested as several samples or in several runs, with calls that do not always agree. Active and inactive are the calls of the source. Rule for the calls, unless noted: active = hit-call score of the fitted dose curve at least 0.9, where 1 is the maximum; inconclusive = response in the unintended direction; inactive = score below 0.9.
# Tests used:
# [1] = read-out: Thyroid Hormone Responsive (THRSP), THRSP (gene 7069); test: LTEA_HepaRG_THRSP: Life Technologies and Expression Analysis (LTEA) Assay for Thyroid Hormone Responsive (THRSP) using HepaRG (AID 2283536; active = hit-call score of the fitted dose curve at least 0.9, where 1 is the maximum; inactive = score below 0.9); settings: mRNA level, 48 h; actives raise or lower the signal
# Summary of the method: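 qRT-PCR read-out (Fluidigm TaqMan), housekeeping-normalized (ACTB/GAPDH/POLR2A). HepaRG, 48 h chemical exposure, 8-pt half-log series from 100 uM in 0.5% DMSO, duplicates. Bidirectional curve fit vs 0.5% DMSO baseline.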
# [2] = read-out: Cellular tumor antigen p53 (Homo sapiens) (UniProt P04637); test: LTEA_HepaRG_TP53: Life Technologies and Expression Analysis (LTEA) Assay for Tumor Protein P53 (TP53) using HepaRG (AID 2283537; active = hit-call score of the fitted dose curve at least 0.9, where 1 is the maximum; inactive = score below 0.9); settings: mRNA level, 48 h; actives raise or lower the signal
# Summary of the method: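 TP53 transcript measured by qRT-PCR, normalized to three housekeeping genes, after 48 h treatment of human HepaRG cultures with chemicals from 100 uM downward in half-log steps (0.5% DMSO vehicle, serum-free induction medium). Up- or down-regulation fitted against DMSO.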
# [3] = read-out: UDP glucuronosyltransferase (UGT1A1), UGT1A1 (gene 54658); test: LTEA_HepaRG_UGT1A1: Life Technologies and Expression Analysis (LTEA) Assay for UDP glucuronosyltransferase (UGT1A1) using HepaRG (AID 2283538; active = hit-call score of the fitted dose curve at least 0.9, where 1 is the maximum; inactive = score below 0.9); settings: mRNA level, 48 h; actives raise or lower the signal
# Summary of the method: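 Cells are plated, cultured 48 h, switched to serum-free induction medium, then dosed 48 h at eight concentrations (max 100 uM, 0.5% DMSO). RNA is isolated and UGT1A1 expression measured by qRT-PCR; changes versus DMSO are fitted in both directions.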
# [4] = read-out: UDP glucuronosyltransferase (UGT1A6), UGT1A6 (gene 54578); test: LTEA_HepaRG_UGT1A6: Life Technologies and Expression Analysis (LTEA) Assay for UDP glucuronosyltransferase (UGT1A6) using HepaRG (AID 2283539; active = hit-call score of the fitted dose curve at least 0.9, where 1 is the maximum; inactive = score below 0.9); settings: mRNA level, 48 h; actives raise or lower the signal
# Summary of the method: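 Measures mRNA change in HepaRG hepatic cells exposed 48 h to chemicals (eight-point, maximum 100 uM, 0.5% DMSO vehicle) in serum-free induction medium. Expression normalized to endogenous controls; DMSO served as negative control and baseline.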
# [5] = read-out: X-box binding protein 1 (XBP1), XBP1 (gene 7494); test: LTEA_HepaRG_XBP1: Life Technologies and Expression Analysis (LTEA) Assay for X-box binding protein 1 (XBP1) using HepaRG (AID 2283540; active = hit-call score of the fitted dose curve at least 0.9, where 1 is the maximum; inactive = score below 0.9); settings: mRNA level, 48 h; actives raise or lower the signal
# Summary of the method: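 Eight concentrations (half-log, highest 100 uM, 0.5% DMSO) tested in duplicate on HepaRG cells over 48 h in serum-free induction medium; qRT-PCR of XBP1 normalised to ACTB, GAPDH, POLR2A.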
# [6] = LTEA_HepaRG_LDH_cytotoxicity: Cytotoxicity Assessment in the Life Technologies and Expression Analysis (LTEA) Assay (AID 2283563)
# Summary of the method: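 Spent-medium LDH after 48 h chemical exposure of HepaRG cells in serum-free induction medium; eight concentrations, half-log dilutions from 100 uM, duplicate wells, fitted upward relative to 0.5% DMSO.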
# [7] = TOX21_p53_BLA_p2_viability: Viability Assessment in the Tox21 HCT-116 p53 Agonism Beta-lactamase Assay, Phase 2 (AID 2283591);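 note: compound exposure lasted 16 h at 37 °C; actives lower the ATP signal meaning cytotoxicity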
# Summary of the method: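 HCT116 p53-bla cells, 4000/well, dosed after 5 h plating (217-fold dilution of DMSO stocks) and incubated 16 h at 37C. Viability taken as cellular ATP by CellTiter-Glo luminescence after 30 min RT; signal loss marks cytotoxicity.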
# [8] = biological target: Cellular tumor antigen p53 (Homo sapiens) (UniProt P04637); test: TOX21_p53_BLA_p2_ratio: Tox21 HCT-116 p53 Agonism Beta-lactamase Assay, Ratio, Phase 2 (AID 2283592)
# Summary of the method: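 DMSO-normalized, positive-direction endpoint derived from the 460 nm/530 nm FRET ratio in HCT116 p53 beta-lactamase reporter cells exposed 16 h at 37C and loaded with CCF4-AM for 2 h.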
# [9] = TOX21_p53_BLA_p3_viability: Viability Assessment in the Tox21 HCT-116 p53 Agonism Beta-lactamase Assay, Phase 3 (AID 2283593);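 note: cells exposed to compound for 16 h before reading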
# Summary of the method: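 HCT116 cells, 4000/well, dosed 5 h after plating by pin transfer (217-fold dilution from DMSO stock) and incubated 16 h at 37C, 5% CO2. Viability read as ATP luminescence with CellTiter-Glo after 30 min at room temperature.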
# [10] = biological target: Cellular tumor antigen p53 (Homo sapiens) (UniProt P04637); test: TOX21_p53_BLA_p3_ratio: Tox21 HCT-116 p53 Agonism Beta-lactamase Assay, Ratio, Phase 3 (AID 2283596)
# Summary of the method: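 Cells were seeded at 4000/well, rested 5 h at 37C, then dosed with DMSO compound solutions (217-fold dilution) for 16 h. CCF4-AM substrate was loaded for 2 h at room temperature, and the 460/530 nm emission ratio was fitted for gain of signal versus DMSO.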
# [11] = TOX21_p53_BLA_p4_viability: Viability Assessment in the Tox21 HCT-116 p53 Agonism Beta-lactamase Assay, Phase 4 (AID 2283597);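 note: hits lower the luminescence signal meaning cytotoxicity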
# Summary of the method: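 In this multiplexed secondary endpoint, HCT116 cells (4000 per well, compound at 5 h, 16 h treatment) received CellTiter-Glo after the beta-lactamase read. Luminescence after 30 min RT reflects ATP, and falling signal marks cytotoxicity.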
# [12] = biological target: Cellular tumor antigen p53 (Homo sapiens) (UniProt P04637); test: TOX21_p53_BLA_p5_ratio: Tox21 HCT-116 p53 Agonism Beta-lactamase Assay, Ratio, Phase 5 (AID 2283599)
# Summary of the method: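 HCT-116 p53-bla cells (4000/well) plated 5 h, dosed with compound (217-fold DMSO dilution) for 16 h at 37 C; CCF4-AM substrate 2 h at room temperature. Activity is the 460/530 nm emission ratio (405 nm excitation), fitted in gain-of-signal direction versus DMSO.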
# [13] = TOX21_p53_BLA_p5_viability: Viability Assessment in the Tox21 HCT-116 p53 Agonism Beta-lactamase Assay, Phase 5 (AID 2283600)
# Summary of the method: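 Here cell health was gauged by ATP levels in wells holding 4000 cells, each treated 16 h with DMSO-delivered compounds at 217-fold dilution; reduced luminescence marked toxicity.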
# [14] = biological target: Cellular tumor antigen p53 (Homo sapiens) (UniProt P04637); test: TOX21_p53_BLA_p4_ratio: Tox21 HCT-116 p53 Agonism Beta-lactamase Assay, Ratio, Phase 4 (AID 2283601)
# Summary of the method: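 HCT-116 p53 beta-lactamase reporter cells (4000/well) preincubated 5 h, then compound (217-fold dilution of DMSO stock) for 16 h at 37C. CCF4-AM substrate added 2 h at room temperature; 460/530 nm emission ratio fitted upward versus DMSO.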
# [15] = Tanguay_ZF_120hpf_MORT_legacy: (Legacy) Oregon State University Tanguay Lab 120 Hour Post-fertilization zebrafish Assay for Mortality (AID 2283633)
# Summary of the method: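 Single dechorionated Tropical 5D embryos were held with test chemical (0.64% DMSO final) from 6 to 120 hpf at 28C under foil. Deaths at 24 or 120 hpf were recorded as binary calls, analysed for increase over DMSO controls.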
# [16] = Tanguay_ZF_120hpf_YSE_legacy: (Legacy) Oregon State University Tanguay Lab 120 Hour Post-fertilization zebrafish Assay for Yolk Sac Edema (AID 2283634);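 for AC50: actives raise the incidence of yolk sac edema above the DMSO baseline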
# Summary of the method: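 Single dechorionated embryos were held in sealed plates at 28C with test chemical (0.64% DMSO final) from 6 hpf until 120 hpf. Edema of the yolk sac was then recorded as a binary endpoint; non-mortality endpoints were skipped for dead embryos.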
# [17] = Tanguay_ZF_120hpf_SNOU_legacy: (Legacy) Oregon State University Tanguay Lab 120 Hour Post-fertilization zebrafish Assay for Snout Malformation (AID 2283637)
# Summary of the method: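 Binary brightfield scoring of snout malformation at 120 hpf. Dechorionated 5D wild-type embryos, one per well, static exposure from 6 hpf at 28C, sealed and dark; final DMSO 0.64% (vol/vol), DMSO as baseline; 5uM trimethyltin chloride positive control.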
# [18] = Tanguay_ZF_120hpf_AXIS_legacy: (Legacy) Oregon State University Tanguay Lab 120 Hour Post-fertilization zebrafish Assay for Body Axis Malformation (AID 2283635);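 for AC50: potency for an increased fraction of larvae scored with body axis malformation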
# Summary of the method: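 Each dechorionated embryo was exposed alone from 6 hpf, with DMSO at 0.64% (vol/vol) and trimethyltin chloride 5 uM as positive control. Axis malformation was recorded at 120 hpf unless the embryo had died.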
# [19] = Tanguay_ZF_120hpf_EYE_legacy: (Legacy) Oregon State University Tanguay Lab 120 Hour Post-fertilization zebrafish Assay for Eye Malformation (AID 2283636);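 note: binary presence or absence of eye malformation scored by brightfield in 120 hpf larvae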
# Summary of the method: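 5D wild-type embryos, pronase-dechorionated at 4 hpf; static exposure 6–120 hpf, 28C, dark; DMSO 0.64% final; 5uM trimethyltin chloride positive control. Binary eye-defect scoring at 120 hpf; dead embryos not scored.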
# [20] = ATG_XTT_Cytotoxicity: Cytotoxicity Assessment in the Attagene TRANS-FACTORIAL HepG2 Assay (AID 2283584)
# Summary of the method: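 24 h chemical exposure of reporter-transfected HepG2; XTT signal loss vs DMSO indicates cytotoxicity.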
# Cellular tumor antigen p53 (Homo sapiens), sequence (P04637 whole entry, looked up): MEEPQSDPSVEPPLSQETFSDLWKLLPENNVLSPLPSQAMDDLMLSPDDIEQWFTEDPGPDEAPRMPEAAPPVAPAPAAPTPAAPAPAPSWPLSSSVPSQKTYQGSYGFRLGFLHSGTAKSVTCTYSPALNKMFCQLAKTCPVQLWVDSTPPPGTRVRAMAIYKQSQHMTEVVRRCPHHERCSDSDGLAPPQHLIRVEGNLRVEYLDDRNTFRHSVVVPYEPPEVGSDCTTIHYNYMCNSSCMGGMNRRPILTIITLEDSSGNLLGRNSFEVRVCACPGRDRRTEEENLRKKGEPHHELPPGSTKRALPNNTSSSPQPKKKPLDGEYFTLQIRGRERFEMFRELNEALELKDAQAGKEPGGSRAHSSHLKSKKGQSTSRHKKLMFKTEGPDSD
structure (smiles),measurement,setting,value
CCOP(=S)(OCC)Oc1cc(C)nc(C(C)C)n1,AC50,[1],73.3 µM (active)
same,outcome,[2],inactive
same,AC50,[3],10.5 µM (active)
same,outcome,[4],inactive
same,outcome,[5],inactive
same,outcome,[6],inactive
same,outcome,[7],inactive
same,outcome,[8],inactive
same,AC50,[9],49.5 µM (active)
same,outcome,[9],inactive
same,AC50,[10],67.9 µM (active)
same,outcome,[10],inactive
same,outcome,[11],inactive
same,AC50,[12],41.7 µM (active)
same,AC50,[13],36.1 µM (active)
same,outcome,[13],inactive
same,outcome,[14],inactive
same,outcome,[15],inactive
same,outcome,[16],inactive
same,outcome,[17],inactive
CC(C)N(C(=O)SCC(Cl)=C(Cl)Cl)C(C)C,outcome,[1],inactive
same,outcome,[2],inactive
same,outcome,[3],inactive
same,outcome,[4],inactive
same,outcome,[5],inactive
same,outcome,[6],inactive
same,outcome,[7],inactive
same,outcome,[8],inactive
same,outcome,[9],inactive
same,outcome,[10],inactive
same,outcome,[11],inactive
same,outcome,[12],inactive
same,outcome,[13],inactive
same,outcome,[14],inactive
same,outcome,[15],inactive
same,outcome,[16],inactive
same,outcome,[18],inactive
same,outcome,[19],inactive
same,outcome,[17],inactive
CN(C)NC(=O)CCC(=O)O,outcome,[1],inactive
same,outcome,[2],inactive
same,outcome,[3],inactive
same,outcome,[4],inactive
same,outcome,[5],inactive
same,outcome,[6],inactive
same,outcome,[7],inactive
same,outcome,[8],inactive
same,outcome,[9],inactive
same,outcome,[10],inactive
same,outcome,[11],inactive
same,outcome,[12],inactive
same,outcome,[13],inactive
same,outcome,[14],inactive
same,outcome,[15],inactive
same,outcome,[16],inactive
same,outcome,[18],inactive
same,outcome,[19],inactive
same,outcome,[17],inactive
CCOP(=S)(OCC)Oc1ccc2c(C)c(Cl)c(=O)oc2c1,AC50,[1],14.8 µM (active)
same,outcome,[2],inactive
same,AC50,[3],3.4 µM (active)
same,outcome,[4],inactive
same,outcome,[5],inactive
same,outcome,[6],inactive
same,outcome,[20],inactive
same,outcome,[7],inactive
same,outcome,[8],inactive
same,outcome,[9],inactive
same,outcome,[10],inactive
same,outcome,[11],inactive
same,outcome,[12],inactive
same,outcome,[13],inactive
same,outcome,[14],inactive
same,outcome,[15],inactive
same,outcome,[16],inactive
same,outcome,[18],inactive
same,outcome,[19],inactive
same,outcome,[17],inactive
CNC(=O)ON=C(SC)C(=O)N(C)C,outcome,[1],inactive
same,outcome,[2],inactive
same,outcome,[3],inactive
same,outcome,[4],inactive
same,outcome,[5],inactive
same,outcome,[6],inactive
same,outcome,[7],inactive
same,outcome,[8],inactive
same,outcome,[9],inactive
same,outcome,[10],inactive
same,outcome,[11],inactive
same,outcome,[12],inactive
same,outcome,[13],inactive
same,outcome,[14],inactive
same,outcome,[15],inactive
same,outcome,[16],inactive
same,outcome,[18],inactive
same,outcome,[19],inactive
same,outcome,[17],inactive
O=c1ccc(=O)[nH][nH]1,outcome,[1],inactive
same,outcome,[2],inactive
same,outcome,[3],inactive
same,outcome,[4],inactive
same,outcome,[5],inactive
same,outcome,[6],inactive
same,outcome,[7],inactive
same,outcome,[8],inactive
same,outcome,[9],inactive
same,outcome,[10],inactive
same,outcome,[11],inactive
same,outcome,[12],inactive
same,outcome,[13],inactive
same,outcome,[14],inactive
same,outcome,[15],inactive
same,AC50,[16],25.4 µM (active)
same,AC50,[18],51.7 µM (active)
same,outcome,[19],inactive

# Reference: PubChem BioAssay (EPA / NIEHS)
